This note sets out measurements from PubChem BioAssay (NCATS).

What all share (experiment): qHTS profiling for inhibitors of Plasmodium falciparum proliferation (AID 504749); note: nearly all actives have a fitted effect of over 60% in size
Holding throughout (conditions): P. falciparum in erythrocytes, SYBR Green DNA, 72 h; series mostly up to 28.7 µM
Background: In qHTS, concentration-response curves come from the screen itself.

The test system of one assay is CP335. Summed up: (§1)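 Fluorescence of SYBR Green-bound parasite DNA, read at 485/535 nm, served as the growth measure. Infected erythrocytes were cultured with compound 72 h; artemisinin (0.29 uM) and DMSO wells defined the normalization range.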
The next assay relates to DFO2036. Summed up: as §1
The next assay deals with DIV14. The procedure, abridged:
as §1

The next assay concerns DIV17. Summed up: as §1
A further assay concerns DIV30. Summed up: as §1
The next assay deals with Dd2. Summed up: as §1
The next assay has as its system ECU. The procedure, abridged: as §1
The subject of a further assay is FAB9. Summed up: as §1
A further assay concerns GB4. Summed up: as §1
A further assay deals with HB3. Summed up: as §1
A further assay relates to ICS. Summed up: as §1
A further assay concerns JCK. Summed up:
as §1

Another assay relates to N140. Summed up: as §1
A further assay concerns P93_24. The procedure, abridged:
as §1

A further assay concerns P94_40. Summed up:
as §1

The next assay concerns PAD. Summed up: as §1
Another assay has as its system PC15. Summed up: as §1
The subject of another assay is PC26. Summed up:
as §1

For a further assay, the system named is PC49. Summed up:
as §1

A further assay relates to SC27B. The procedure, abridged:
as §1

Inconclusive results are not listed. The source made the active and inactive calls. Calls come from the whole dose curve; as a rule, active = well fitted inhibition curve with a large enough effect; inconclusive = small, poorly fitted or top-dose-only effect; inactive = flat fitted curve, though single readings scatter.
Potency is the fitted concentration of half-maximal effect.

For `FC(F)(F)c1cccc(C2=CCN(CCc3ccc4ccccc4c3)CC2)c1`, the Potency result with CP335, with DFO2036, in the assay on DIV14, with DIV17, in the assay with DIV30 and in the assay on Dd2 was “inactive” in each case. For the same molecule, the Potency entry with ECU, in the assay with FAB9, in the assay on GB4, with HB3, in the assay on ICS and in the assay on JCK was “inactive” throughout. Moreover, the Potency result in the assay on N140, in the assay with P93_24, with P94_40, with PAD, in the assay with PC15 and in the assay on PC26 was “inactive” each time. The Potency entry with PC49 and with SC27B was “inactive” throughout.

Regarding `CN1CCN(C(=O)O[C@H]2c3nccnc3C(=O)N2c2ccc(Cl)cn2)CC1`, the Potency result with CP335, in the assay with DFO2036, with DIV14, in the assay with DIV17, in the assay on DIV30 and in the assay on Dd2 was “inactive” in each case. For the same molecule, the Potency entry in the assay with ECU, in the assay on FAB9, in the assay with GB4, with HB3, in the assay on ICS and in the assay with JCK was “inactive” each time. The Potency entry in the assay with N140, in the assay on P93_24, with P94_40, in the assay on PAD, with PC15 and in the assay with PC26 was “inactive” throughout. For the same molecule, the Potency result in the assay on SC27B was “inactive”.

Consider `O=C(NC(O)C(Cl)(Cl)Cl)NC(O)C(Cl)(Cl)Cl` (centres undefined), for which the Potency result in the assay on CP335, with DFO2036, in the assay with DIV14, with DIV17, in the assay with DIV30 and in the assay with Dd2 was “inactive” in each case. The Potency entry in the assay with ECU, in the assay on FAB9, with GB4, in the assay with HB3, in the assay on ICS and in the assay with JCK was “inactive” in each case. The Potency result in the assay on N140, with P93_24, in the assay on P94_40, in the assay on PAD, with PC15 and in the assay on PC26 was “inactive” each time. The Potency result in the assay on PC49 and in the assay on SC27B was “inactive” in each case.

As for `CC(=O)[C@H]1CC[C@H]2[C@@H]3CC[C@H]4C[C@](C)(O)CC[C@]4(C)[C@H]3CC[C@]12C`, the Potency entry in the assay on CP335, in the assay on DFO2036, in the assay on DIV14, in the assay with DIV17, in the assay on DIV30 and in the assay with Dd2 was “inactive” each time. Further, the Potency entry with ECU, with FAB9, in the assay on GB4, in the assay on HB3, in the assay on ICS and in the assay on JCK was “inactive” in each case. Also, the Potency result in the assay on N140, in the assay with P93_24, in the assay with P94_40, in the assay on PAD, in the assay with PC15 and in the assay with PC26 was “inactive” each time. Moreover, the Potency result in the assay with PC49 and in the assay with SC27B was “inactive” in each case.

In the case of `CCCC(C)(COC(N)=O)COC(=O)NC(C)C` (centres undefined), the Potency entry in the assay on CP335, in the assay with DFO2036, in the assay with DIV14, with DIV17, in the assay on DIV30 and in the assay on Dd2 was “inactive” throughout. Further, the Potency entry with ECU, in the assay on FAB9, in the assay on GB4, in the assay with HB3, in the assay on ICS and with JCK was “inactive” in each case. Besides, the Potency result in the assay with N140, in the assay with P93_24, with P94_40, with PAD, in the assay with PC15 and in the assay on PC26 was “inactive” each time. In addition, the Potency entry in the assay on PC49 and with SC27B was “inactive” throughout.

With `Oc1cccc2cccnc12`, the Potency entry in the assay with CP335, in the assay on DFO2036, in the assay with DIV14, in the assay on DIV17, in the assay with DIV30 and in the assay on Dd2 was “inactive” in each case. For the same molecule, the Potency result in the assay with ECU, with FAB9, in the assay with GB4, in the assay with HB3, with ICS and in the assay on JCK was “inactive” each time. Besides, the Potency entry in the assay on N140, in the assay on P93_24, with P94_40, in the assay on PAD, in the assay with PC15 and in the assay on PC26 was “inactive” throughout. Further, the Potency entry in the assay with PC49 and in the assay with SC27B was “inactive” throughout.

On to `CC1OC(C)OC(C)O1` (centres undefined), for which the Potency result in the assay on CP335, in the assay on DFO2036, with DIV14, in the assay on DIV17, with DIV30 and in the assay with Dd2 was “inactive” in each case. The Potency entry in the assay with ECU, with FAB9, in the assay with GB4, in the assay with HB3, with ICS and in the assay on JCK was “inactive” in each case. For the same molecule, the Potency result with N140, with P93_24, in the assay with P94_40, with PAD, in the assay on PC15 and in the assay with PC26 was “inactive” in each case. For the same molecule, the Potency result in the assay with PC49 and in the assay on SC27B was “inactive” throughout.

As to `O=c1[nH]c2ccccc2n1C1CCN(CCCC(c2ccc(F)cc2)c2ccc(F)cc2)CC1`, the Potency was 13.5 µM (active) in the assay with CP335, 7.94 µM (active) in the assay on Dd2, 10 µM (active) in the assay on HB3 and 14.1 µM (active) with ICS. The Potency entry in the assay on DFO2036, with DIV14, in the assay on DIV17, in the assay on DIV30, in the assay with ECU and in the assay with FAB9 was “inactive” throughout. The Potency entry in the assay on GB4, in the assay with JCK, with P94_40, in the assay on PAD, in the assay on PC15 and in the assay with PC49 was “inactive” each time. Also, the Potency entry in the assay on SC27B was “inactive”.

As for `CN1C[C@H](CNC(=O)OCc2ccccc2)C[C@@H]2c3cccc4c3c(cn4C)C[C@H]21`, the Potency in the assay on CP335 was 6.75 µM (active); in the assay with DFO2036 it was 8.91 µM (active); in the assay on DIV14, 8.49 µM (active); with DIV17, 15.1 µM (active); in the assay with DIV30, 15.1 µM (active); in the assay on Dd2, 7.94 µM (active). Also, the Potency in the assay with ECU is 11.2 µM (active); with GB4, 8.49 µM (active); in the assay on ICS, 7.08 µM (active); in the assay with N140, 12.6 µM (active); with P93_24, 5.01 µM (active); in the assay on P94_40, 6.31 µM (active). In addition, in the assay with PC26, the Potency is 13.5 µM (active). Also, the Potency entry with FAB9, in the assay on JCK and with PC49 was “inactive” in each case.

Turning to `CC(=O)Nc1cc([As](=O)(O)O)ccc1O`, the Potency entry in the assay on CP335, in the assay with DFO2036, with DIV14, in the assay with DIV17, with DIV30 and with Dd2 was “inactive” in each case. Besides, the Potency entry in the assay on ECU, in the assay with FAB9, with GB4, in the assay with HB3, in the assay with ICS and in the assay with JCK was “inactive” in each case. The Potency entry with N140, with P93_24, with P94_40, with PAD, with PC15 and with PC26 was “inactive” throughout. For the same molecule, the Potency entry with PC49 and in the assay with SC27B was “inactive” each time.

Regarding `CCOC(=O)C1(c2ccccc2)CCN(CCC(C#N)(c2ccccc2)c2ccccc2)CC1`, the Potency with CP335 is 3.38 µM (active); with DFO2036, 2.82 µM (active); in the assay on DIV14 it was 4.78 µM (active); with DIV17, 6.75 µM (active); with DIV30 it was 6.75 µM (active); in the assay with Dd2, 8.91 µM (active). The Potency with ECU was 3.98 µM (active); in the assay on GB4 it was 3.38 µM (active); in the assay on HB3, 5.01 µM (active); in the assay with ICS, 2.24 µM (active); in the assay on N140, 3.55 µM (active); in the assay with P93_24, 3.55 µM (active). Further, the Potency in the assay with P94_40 is 3.16 µM (active); in the assay on PAD, 2.51 µM (active); with PC15, 12.6 µM (active); in the assay on PC26 it was 6.75 µM (active); in the assay on SC27B it was 2.82 µM (active).

In the case of `NCC(CC(=O)O)c1ccc(Cl)cc1` (centres undefined), the Potency result with CP335, with DFO2036, in the assay with DIV14, in the assay with DIV17, in the assay on DIV30 and in the assay on Dd2 was “inactive” each time. In addition, the Potency result in the assay with ECU, in the assay with FAB9, with GB4, in the assay with HB3, in the assay on ICS and in the assay on JCK was “inactive” throughout. Also, the Potency result in the assay on N140, with P93_24, with P94_40, in the assay with PAD, in the assay on PC15 and with PC26 was “inactive” in each case. Also, the Potency result in the assay with PC49 and in the assay on SC27B was “inactive” throughout.

As to `CN(C)CCc1ccc(O)cc1`, the Potency result in the assay on CP335, in the assay with DFO2036, in the assay on DIV14, in the assay on DIV17, with DIV30 and with Dd2 was “inactive” in each case. The Potency result in the assay with ECU, in the assay on FAB9, in the assay on GB4, in the assay on HB3, with ICS and with JCK was “inactive” throughout. Moreover, the Potency entry in the assay with N140, in the assay on P93_24, in the assay on P94_40, with PAD, in the assay on PC15 and in the assay on PC26 was “inactive” each time. The Potency entry in the assay on PC49 and in the assay on SC27B was “inactive” throughout.
